PubChem BioAssay (EPA / NIEHS)
Results filed as inconclusive are left out. Some compounds were tested as several samples or in several runs, with calls that do not always agree. Calls of active or inactive are those of the source. The calls were made as follows, unless noted: active = hit-call score of the fitted dose curve at least 0.9, where 1 is the maximum; inconclusive = response in the unintended direction; inactive = score below 0.9.

What was measured:
[1] = read-out: Thyroid Hormone Responsive (THRSP), THRSP (gene 7069); experiment: LTEA_HepaRG_THRSP: Life Technologies and Expression Analysis (LTEA) Assay for Thyroid Hormone Responsive (THRSP) using HepaRG (AID 2283536; active = hit-call score of the fitted dose curve at least 0.9, where 1 is the maximum; inactive = score below 0.9); details: mRNA level, 48 h; actives raise or lower the signal
In short: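 Differentiated human HepaRG cells were exposed in duplicate for 48 h in serum-free induction medium to eight concentrations (top 100 uM, half-log steps, 0.5% DMSO). Expression was quantified by TaqMan qRT-PCR, normalized to ACTB, GAPDH and POLR2A, with bidirectional fitting against DMSO.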

[2] = read-out: Cellular tumor antigen p53 (Homo sapiens) (UniProt P04637); experiment: LTEA_HepaRG_TP53: Life Technologies and Expression Analysis (LTEA) Assay for Tumor Protein P53 (TP53) using HepaRG (AID 2283537; active = hit-call score of the fitted dose curve at least 0.9, where 1 is the maximum; inactive = score below 0.9); details: mRNA level, 48 h; actives raise or lower the signal
In short: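 Differentiated HepaRG cells in serum-free induction medium exposed 48 h in duplicate to 8 half-log concentrations, top 100 uM, 0.5% DMSO. TP53 mRNA by TaqMan qRT-PCR (Fluidigm), normalized to ACTB, GAPDH, POLR2A; fitted bidirectionally versus DMSO.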

[3] = read-out: UDP glucuronosyltransferase (UGT1A1), UGT1A1 (gene 54658); experiment: LTEA_HepaRG_UGT1A1: Life Technologies and Expression Analysis (LTEA) Assay for UDP glucuronosyltransferase (UGT1A1) using HepaRG (AID 2283538; active = hit-call score of the fitted dose curve at least 0.9, where 1 is the maximum; inactive = score below 0.9); details: mRNA level, 48 h; actives raise or lower the signal
In short: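 Human liver HepaRG cultures receive test chemical for 48 h, up to 100 uM in 0.5% DMSO, with phenobarbital induction controls. UGT1A1 mRNA is measured by qRT-PCR and normalized to ACTB, GAPDH and POLR2A.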

[4] = read-out: UDP glucuronosyltransferase (UGT1A6), UGT1A6 (gene 54578); experiment: LTEA_HepaRG_UGT1A6: Life Technologies and Expression Analysis (LTEA) Assay for UDP glucuronosyltransferase (UGT1A6) using HepaRG (AID 2283539; active = hit-call score of the fitted dose curve at least 0.9, where 1 is the maximum; inactive = score below 0.9); details: mRNA level, 48 h; actives raise or lower the signal
In short: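 Expression was quantified by TaqMan qRT-PCR on Fluidigm arrays with ACTB/GAPDH/POLR2A normalization and bidirectional fitting against 0.5% DMSO. HepaRG cells (~100,000/well) were treated in duplicate for 48 h at eight half-log concentrations up to 100 uM in serum-free induction medium.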

[5] = read-out: X-box binding protein 1 (XBP1), XBP1 (gene 7494); experiment: LTEA_HepaRG_XBP1: Life Technologies and Expression Analysis (LTEA) Assay for X-box binding protein 1 (XBP1) using HepaRG (AID 2283540; active = hit-call score of the fitted dose curve at least 0.9, where 1 is the maximum; inactive = score below 0.9); details: mRNA level, 48 h; actives raise or lower the signal
In short: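 XBP1 transcript by qRT-PCR (housekeeping-normalized: ACTB, GAPDH, POLR2A) after 48 h chemical treatment of HepaRG cells, 8-point half-log series topping at 100 uM, vehicle 0.5% DMSO. Gain and loss of signal fitted relative to DMSO.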

[6] = LTEA_HepaRG_LDH_cytotoxicity: Cytotoxicity Assessment in the Life Technologies and Expression Analysis (LTEA) Assay (AID 2283563);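 as to AC50: LDH activity released into spent culture medium as a marker of cell death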
In short: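 LDH release into culture medium read after 48 h chemical treatment of HepaRG cells. Duplicate wells, eight-point half-log series topping at 100 uM, 0.5% DMSO vehicle and baseline.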

[7] = Tanguay_ZF_120hpf_MORT_legacy: (Legacy) Oregon State University Tanguay Lab 120 Hour Post-fertilization zebrafish Assay for Mortality (AID 2283633)
In short: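 Static waterborne exposure from 6 to 120 hpf at 28C of single dechorionated wild-type (5D) embryos per well, 0.64% DMSO final. Death recorded present/absent by brightfield at 24 and 120 hpf.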

[8] = Tanguay_ZF_120hpf_YSE_legacy: (Legacy) Oregon State University Tanguay Lab 120 Hour Post-fertilization zebrafish Assay for Yolk Sac Edema (AID 2283634)
In short: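 Presence or absence of yolk sac edema was recorded at 120 hpf in surviving larvae. These were wild-type Tropical 5D embryos, chorion removed at 4 hpf, held in static exposure at 28C from 6 hpf with 0.64% DMSO vehicle.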

[9] = Tanguay_ZF_120hpf_AXIS_legacy: (Legacy) Oregon State University Tanguay Lab 120 Hour Post-fertilization zebrafish Assay for Body Axis Malformation (AID 2283635)
In short: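 Binary scoring of axis defects at 120 hpf under brightfield, fitted positive versus DMSO. Tropical 5D embryos, chorion removed by pronase at 4 hpf, were singly exposed in sealed, dark plates at 28C from 6 hpf; DMSO 0.64% final.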

[10] = Tanguay_ZF_120hpf_EYE_legacy: (Legacy) Oregon State University Tanguay Lab 120 Hour Post-fertilization zebrafish Assay for Eye Malformation (AID 2283636);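 also: binary presence or absence of eye malformation scored by brightfield in 120 hpf larvae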
In short: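 Dechorionated wild-type Tropical 5D zebrafish embryos were exposed statically from 6 hpf, one per well, to 120 hpf at 28C in sealed, foil-covered plates with 0.64% DMSO. Eye malformation was scored present/absent by brightfield microscopy against DMSO controls.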

[11] = ATG_XTT_Cytotoxicity: Cytotoxicity Assessment in the Attagene TRANS-FACTORIAL HepG2 Assay (AID 2283584)
In short: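 Viability endpoint from XTT after 24 h chemical exposure of reporter-transfected human HepG2 liver cells; signal loss fitted relative to DMSO negative control.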

[12] = TOX21_p53_BLA_p2_viability: Viability Assessment in the Tox21 HCT-116 p53 Agonism Beta-lactamase Assay, Phase 2 (AID 2283591);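 also: compound exposure lasted 16 h at 37 °C; actives lower the ATP signal meaning cytotoxicity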
In short: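 HCT-116 p53-bla cells (4000/well) rested 5 h at 37C, then received compounds in DMSO (217-fold dilution) for 16 h at 37C, 5% CO2. After the CCF4 read, CellTiter-Glo was added; ATP luminescence was read after 30 min at room temperature.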

[13] = TOX21_p53_BLA_p3_viability: Viability Assessment in the Tox21 HCT-116 p53 Agonism Beta-lactamase Assay, Phase 3 (AID 2283593);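 also: cells exposed to compound for 16 h before reading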
In short: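 HCT-116 cells (4000/well) rested 5 h at 37C, then got DMSO compounds by pin tool (217-fold dilution) for 16 h at 37C, 5% CO2. After the bla read, CellTiter-Glo was added and luminescence read at 30 min, room temperature.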

[14] = molecular target: Cellular tumor antigen p53 (Homo sapiens) (UniProt P04637); experiment: TOX21_p53_BLA_p3_ratio: Tox21 HCT-116 p53 Agonism Beta-lactamase Assay, Ratio, Phase 3 (AID 2283596)
In short: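 HCT116 p53-bla cells (4000/well) given compound in DMSO (217-fold dilution) after 5 h, incubated 16 h at 37C. CCF4-AM substrate 2 h at room temperature; 460/530 nm emission ratio, gain fitted against DMSO.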

[15] = TOX21_p53_BLA_p4_viability: Viability Assessment in the Tox21 HCT-116 p53 Agonism Beta-lactamase Assay, Phase 4 (AID 2283597);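 also: hits lower the luminescence signal meaning cytotoxicity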
In short: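 Following a 16 h exposure at 37C, the treated HCT116 wells were first read for the FRET ratio. They were then lysed with CellTiter-Glo, and ATP luminescence was recorded after 30 min at room temperature.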

[16] = molecular target: Cellular tumor antigen p53 (Homo sapiens) (UniProt P04637); experiment: TOX21_p53_BLA_p5_ratio: Tox21 HCT-116 p53 Agonism Beta-lactamase Assay, Ratio, Phase 5 (AID 2283599)
In short: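 HCT-116 cells carrying a p53-inducible beta-lactamase reporter were seeded at 4000 cells/well and dosed after 5 h with compound in DMSO (217-fold dilution). After 16 h at 37C, CCF4-AM substrate was added for 2 h, and the 460/530 nm emission ratio was scored as gain-of-signal versus DMSO.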

[17] = TOX21_p53_BLA_p5_viability: Viability Assessment in the Tox21 HCT-116 p53 Agonism Beta-lactamase Assay, Phase 5 (AID 2283600)
In short: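 After the 460/530 nm beta-lactamase measurement, the wells received an ATP-detection luciferase reagent; signal was read 30 min later at RT. Compound treatment lasted 16 h on cells pre-incubated 5 h post-seeding.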

[18] = Tanguay_ZF_120hpf_SNOU_legacy: (Legacy) Oregon State University Tanguay Lab 120 Hour Post-fertilization zebrafish Assay for Snout Malformation (AID 2283637)
In short: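 Tropical 5D wild-type zebrafish embryos, dechorionated with pronase at 4 hpf, were exposed singly from 6 hpf to 120 hpf statically at 28C in 0.64% DMSO. Snout malformation was scored present/absent by brightfield microscopy, fitted against DMSO.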

[19] = molecular target: Cellular tumor antigen p53 (Homo sapiens) (UniProt P04637); experiment: TOX21_p53_BLA_p2_ratio: Tox21 HCT-116 p53 Agonism Beta-lactamase Assay, Ratio, Phase 2 (AID 2283592)
In short: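 Gain-of-signal p53 agonism was scored from the beta-lactamase FRET ratio (460/530 nm, 405 nm excitation) in HCT116 cells treated 16 h at 37C, 5% CO2, with DMSO serving as negative control and baseline.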

[20] = molecular target: Cellular tumor antigen p53 (Homo sapiens) (UniProt P04637); experiment: TOX21_p53_BLA_p4_ratio: Tox21 HCT-116 p53 Agonism Beta-lactamase Assay, Ratio, Phase 4 (AID 2283601)
In short: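 HCT116 cells carrying an inducible beta-lactamase reporter were plated at 4000 cells/well, rested 5 h, then exposed to compounds in DMSO (217-fold dilution) for 16 h at 37C. CCF4-AM substrate was loaded 2 h at room temperature; 460/530 nm emission ratio scored gain-of-signal versus DMSO.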

Measured: AC50

Chain of Cellular tumor antigen p53 (Homo sapiens) (P04637 whole entry, looked up): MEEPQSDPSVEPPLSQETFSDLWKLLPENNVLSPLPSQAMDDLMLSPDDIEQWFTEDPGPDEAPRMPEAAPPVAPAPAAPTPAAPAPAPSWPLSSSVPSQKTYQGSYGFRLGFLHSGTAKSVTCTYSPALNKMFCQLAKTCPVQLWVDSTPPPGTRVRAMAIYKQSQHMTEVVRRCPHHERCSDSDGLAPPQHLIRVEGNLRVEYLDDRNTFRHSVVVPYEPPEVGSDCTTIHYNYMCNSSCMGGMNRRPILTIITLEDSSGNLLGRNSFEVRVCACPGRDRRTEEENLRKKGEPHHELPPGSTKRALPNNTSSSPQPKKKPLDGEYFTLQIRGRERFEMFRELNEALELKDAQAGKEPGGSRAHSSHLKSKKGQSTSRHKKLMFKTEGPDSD

O=C(O)CC(O)(CC(=O)O)C(=O)O
inactive: [1] | [2] | [3] | [4] | [5] | [6] | [7] | [8] | [9] | [10]

CCCCC(CC)COP(=O)(OCC(CC)CCCC)OCC(CC)CCCC (stereo not drawn)
active: [3] 13.3 µM
not listed: [19] | [20]
inactive: all other assays above

Cc1ccc(C(C)(C)C)c(O)c1
active: [15] 43.2 µM | [20] 69 µM
inactive: [1] | [2] | [3] | [4] | [5] | [6] | [11] | [12] | [19] | [13] | [14] | [16] | [17] | [20] | [7] | [8] | [9]

COC(=O)CCCC(=O)OC
not listed: [13] | [18]
inactive: all other assays above

CN(C)C(=O)NC1(c2ccccc2)CCN(CC[C@@]2(c3ccc(F)c(F)c3)CN(C(=O)c3ccccc3)CCO2)CC1
active: [1] 29.7 µM | [6] 73.5 µM | [15] 65 µM
not listed: [11] | [13]
inactive: all other assays above

CCCCCCC(CCCCCCCCCCC(=O)OCC(COC(C)=O)OC(C)=O)OC(C)=O (stereo not drawn)
not listed: [12] | [13] | [14] | [15] | [18]
inactive: all other assays above

O=C1OC(c2ccc(O)cc2)(c2ccc(O)cc2)c2ccccc21
active: [1] 80.3 µM | [3] 82 µM | [4] 72.6 µM
inactive: all other assays above
